ADAM17 inh: inhibits human ADAM17 | P78536 | recombinant ADAM17, EDANS/DABCYL FRET peptide cleavage | inhibition, % at 6.95 µM | 370,000 compounds, 0.83% hits | AID 720648;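 active = inhibition above the mean of compounds lying between control limits plus 3 SD, set per campaign, cut at about 8.5% in these data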
PLCg1 inh: PLC-gamma1 (human) inhibition, primary screen | P19174 | inhibition, % at 12.2 µM | 370,000 compounds, 0.84% hits | purified PLC-gamma1, fluorogenic substrate, fluorescence; in the data active = inhibition above about 9.5%
HGIII-sPLA2 inh: Inhibits HGIII-sPLA2 liposome hydrolysis, primary screen; 370,000 compounds, 0.56% hits; inhibition, % at 12.2 µM; AID 743126; QFRET BODIPY PC-A2 liposome hydrolysis, fluorescence; Q9NZ20;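 active = inhibition above mean plus 3 SD of compounds lying within the high and low control bounds, cut at about 19% in these data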
ADAM10 inh: ADAM10 inhibition, QFRET primary screen; 370,000 compounds, 0.62% hits; inhibition, % at 7 µM; recombinant ADAM10, EDANS/DABCYL FRET peptide cleavage, 3 h; AID 720582;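 active = inhibition above a per-campaign cutoff equal to the mean of compounds falling between control-based bounds plus 3 SD, cut at about 20% in these data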
Target sequence (O14672 214-748 limits assumed): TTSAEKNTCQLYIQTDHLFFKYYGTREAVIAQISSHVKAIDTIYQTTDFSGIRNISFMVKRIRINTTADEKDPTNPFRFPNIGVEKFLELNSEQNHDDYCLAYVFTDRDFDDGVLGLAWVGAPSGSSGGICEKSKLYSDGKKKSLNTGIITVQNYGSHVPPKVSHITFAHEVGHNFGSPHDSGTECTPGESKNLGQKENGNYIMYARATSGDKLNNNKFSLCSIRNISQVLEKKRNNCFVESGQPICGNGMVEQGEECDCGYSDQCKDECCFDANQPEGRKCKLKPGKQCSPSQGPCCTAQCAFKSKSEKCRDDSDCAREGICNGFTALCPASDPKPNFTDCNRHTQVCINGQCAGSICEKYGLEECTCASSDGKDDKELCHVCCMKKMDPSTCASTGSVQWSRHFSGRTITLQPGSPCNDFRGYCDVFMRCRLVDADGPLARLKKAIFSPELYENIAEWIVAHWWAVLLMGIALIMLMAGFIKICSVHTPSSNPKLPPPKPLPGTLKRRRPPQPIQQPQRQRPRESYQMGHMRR
proKLK7 act: activates the human kallikrein-7 zymogen | P49862 | purified proKLK7, EDANS-DABCYL substrate fluorescence; 100% is mature enzyme control, 0% vehicle | activation, % at 7 µM | 370,000 compounds, 0.9% hits | AID 652039;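 active = activation above the mean of all tested compounds plus 3 SD, computed per campaign excluding outliers beyond control limits, cut at about 13% in these data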
PLC-beta3 inh: inhibitors of human phospholipase C beta3 | Purified PLC-beta3, fluorogenic substrate, fluorescence | inhibition, % at 12.2 µM | 370,000 compounds, 0.18% hits | AID 720704; in the data active = inhibition above about 11%
ADAM10 confirm: human ADAM10 inhibition, confirmation | shares compounds with ADAM10 inh | ADAM10 QFRET peptide cleavage, EDANS fluorescence | inhibition, % at 6.95 µM | 2,100 compounds, 1% hits | AID 743208;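 active = inhibition above about 20% chosen separately for each screening run, limit read from the data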
ADAM17 counter: ADAM17 inhibition, counter-screen for ADAM10 exosite hits. ADAM17 QFRET peptide cleavage, EDANS fluorescence. shares compounds with ADAM10 inh. 2,100 compounds, 0.5% hits. inhibition, % at 6.95 µM;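 active = mean triplicate inhibition above the solvent-only control wells' mean plus 3 SD, cut at about 12% in these data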
ADAM10 ctr: counter-screen for ADAM17 exosite inhibitors: inhibitors of human ADAM10; recombinant ADAM10, EDANS/DABCYL FRET peptide cleavage, 3 h; 2,900 compounds, 47% hits; inhibition, % at 6.95 µM; shares compounds with ADAM17 inh;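 active = mean inhibition over the triplicate runs exceeds the activity threshold set in the earlier primary screen, cut at about 20% in these data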
ADAM17 confirm: confirmation of inhibitors of human ADAM17. shares compounds with ADAM17 inh. recombinant ADAM17, EDANS/DABCYL QFRET peptide cleavage. inhibition, % at 6.95 µM. 2,900 compounds, 65% hits. AID 743257;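 active = mean inhibition across replicates above the hit cutoff set in the primary screen, cut at about 8.5% in these data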
Large screens that a line does not name were inactive (follow-up assays come after a bar, where shown). This is a sample that favours compounds with a hit; in the whole collection about 3.4% have one here.

CC(C)Oc1ccc2c3c(c(=O)oc2c1)CCC3	none
CCCn1c(SCC(=O)N2c3ccccc3Sc3ccccc32)nc2ccccc21	ADAM17 inh 10.4, ADAM10 inh 25.8 | ADAM10 confirm inactive | ADAM17 counter inactive | ADAM10 ctr inactive | ADAM17 confirm 11.1
COC(=O)CNC(=O)CSc1nnc(-c2ccc(OC)cc2)n1CC(C)C	none
CCOc1ccc(-n2c(COc3ccc(C)cc3)nnc2SCC(=O)Nc2ccc(F)c(F)c2)cc1	none
COc1ccc(NC(=O)CN2CCC(C)CC2)c([N+](=O)[O-])c1	none
CC(C)CCNC(=O)C1COC(O)(C(Cc2ccccc2)NC(=O)[C@@H](NC(=O)OCc2ccccc2)C(C)C)CN1 (some centres not stated)	none (no result: proKLK7 act)
O=C(NCCc1c[nH]c2ccccc12)OCc1cn(-c2cccc(Cl)c2)nn1	none
CCOC(=O)Cc1nc(N2CCN(CCN)CC2)c2c(C)c(C(=O)OCC)sc2n1	none
COCCOc1ccc(C(F)(F)F)cc1NC(=O)COC(=O)c1cc([N+](=O)[O-])ccc1N1CCOCC1	ADAM17 inh 8.9, ADAM10 inh 22.0 | ADAM10 confirm inactive | ADAM17 counter inactive | ADAM10 ctr inactive | ADAM17 confirm 8.9
CCOC(=O)CC[C@H]1CC[C@]2(CCCN(S(C)(=O)=O)C2)O1	none
C=C[C@H]1C(C(=O)OCC)=CC[C@@H](c2ccccc2)N1S(=O)(=O)c1ccc(C)cc1	ADAM17 inh 13, ADAM10 inh 28 | ADAM10 confirm inactive | ADAM17 counter inactive | ADAM10 ctr inactive | ADAM17 confirm inactive
COc1cccc(Cn2cc(COC(=O)NCCc3c[nH]c4ccccc34)nn2)c1	none
O=C(CCc1c[nH]c2ccccc12)OCc1ccc(Br)cc1	ADAM17 inh 12, ADAM10 inh 23 | ADAM10 confirm inactive | ADAM17 counter inactive | ADAM10 ctr inactive | ADAM17 confirm 11
Cc1ccc(C(=O)NCCSc2ccc(Cl)cc2)cc1S(=O)(=O)Nc1ccccc1	ADAM17 inh 11.0, ADAM10 inh 25.2 | ADAM10 confirm inactive | ADAM17 counter inactive | ADAM10 ctr 27.0 | ADAM17 confirm 15.7
O=C(N[C@H](Cc1ccccc1)C(=O)N1CCN(c2ccc(Cl)cn2)CC1)[C@H]1O[C@@H](n2ccc(=O)[nH]c2=O)[C@H](O)[C@@H]1O	none
COC(=O)CN1CCN(C(=O)c2nocc2C)CC1	none
CCOC(=O)c1cnc2ccc(OC)cc2c1NCc1ccccc1	none
Cc1ccc(Sc2ccc(/C=N/O)cc2[N+](=O)[O-])cc1	ADAM17 inh 9.7, ADAM10 inh 27 | ADAM10 confirm inactive | ADAM17 counter inactive | ADAM10 ctr 27 | ADAM17 confirm 15
Cc1ccc(SCCNC(=O)c2ccc(C)c(S(=O)(=O)Nc3cccc(C)c3)c2)cc1	ADAM17 inh 12.0, ADAM10 inh 27.0 | ADAM10 confirm inactive | ADAM17 counter inactive | ADAM10 ctr 30.4 | ADAM17 confirm 17.2
COC(=O)c1c(NC(NC(=O)C(C)C)C(Cl)(Cl)Cl)sc2c1CCCC2 (configuration not stated)	ADAM17 inh 10, ADAM10 inh 22 | ADAM10 confirm inactive | ADAM17 counter inactive | ADAM10 ctr 26 | ADAM17 confirm 16
CCCCNC(=O)C[C@H]1C[C@@]2(C(=O)OC)C(=C[C@H](C(C)(C)C)O[C@@H]2C)N(Cc2cccc3ccccc23)C1=O	ADAM17 inh 15, ADAM10 inh 29 | ADAM10 confirm inactive | ADAM17 counter inactive | ADAM10 ctr 26 | ADAM17 confirm 17

From PubChem
